According to the supplement of paper PMC10849652:
Targets with a hit are over-represented here; the source holds about 8,800 in all. About 0.5% of all pairs of compound and target were hits.

Columns and labels:
Test in all cases: log2 fold change, soluble protein after heating vs DMSO (PISA); higher = thermal stabilisation; K562 lysate, 10 uM; active = over 0.2 and 3.5 SD of the protein, either way, in both replicates (recomputed)
[1] = compound: CN1CC[C@H](c2c(O)cc(O)c3c(=O)cc(-c4ccccc4Cl)oc23)[C@H](O)C1 [alvocidib]
Procedure, shortened: (§1)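 A 30 min treatment with 10 μM compound was applied to crude K562 extract at 1 mg/mL protein in PBS pH 7.4 with 1 mM MgCl2. Heating for 3 min spanned 48°C-58°C, after which aliquots were pooled, adjusted to 0.5% NP-40 at 4°C and spun at 21,000xg for 90 min. TMTpro 16plex LC-MS/MS of the supernatant, with channel sums equalised, gave values recorded as log-two fold change in thermal stability against solvent controls, from duplicates.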

[2] = compound: CN1CCc2c(c3ccccc3n2Cc2ccc(C(=O)NO)cc2)C1 [Tubastatin A]
Procedure, shortened: as §1

[3] = compound: CNC(=O)C1=CC=CC=C1NC2=NC(=NC=C2Cl)NC3=C(C=C(C=C3)N4CCOCC4)OC
Procedure, shortened: as §1

[4] = compound: CNC(=O)c1ccc(Nc2ncc(C(F)(F)F)c(NCc3nccnc3N(C)S(C)(=O)=O)n2)cc1 [defactinib]
Procedure, shortened: as §1

[5] = compound: CNc1nc(-c2ccc3c(N)n[nH]c3c2)cc(N2C[C@@H](C(=O)NC3CCCCC3)CC[C@H]2C)n1
Procedure, shortened: as §1

[6] = compound: COC(=O)N[C@@H](C)CNc1nccc(-c2cn(C(C)C)nc2-c2cc(Cl)cc(NS(C)(=O)=O)c2F)n1 [encorafenib]
Procedure, shortened: as §1

[7] = compound: COC(=O)[C@H](CCSC)NC(=O)C1=C(C=C(C=C1)NC[C@H](CS)N)C2=CC=CC=C2
Procedure, shortened: as §1

[8] = compound: COc1cc(Nc2ncc3c(n2)-c2ccc(Cl)cc2C(c2c(F)cccc2OC)=NC3)ccc1C(=O)O [alisertib]
Procedure, shortened: as §1

[9] = compound: COc1cc2nc(-c3cc(F)ccc3O)nc(N[C@@H]3CNC[C@H]3C(C)(C)O)c2cc1OC
Procedure, shortened: as §1

[10] = compound: COc1cc2ncnc(Nc3ccc(F)c(Cl)c3)c2cc1OCCCN1CCOCC1 [gefitinib]
Procedure, shortened: as §1

Measured: log2 fold change

ACAT1 (UniProt P24752)
inactive: [1] 0.018 | [2] -0.136 | [3] 0.001 | [4] -0.027 | [5] 0.05 | [6] -0.033 | [7] 0.04 | [8] 0 | [9] -0.006 | [10] -0.06

AHCYL1 (UniProt O43865)
inactive: [1] 0.025 | [2] -0.096 | [3] 0.051 | [4] 0.06 | [5] 0.037 | [6] 0.01 | [7] 0.009 | [8] -0.041 | [9] -0.003 | [10] -0.012

AKAP8L (UniProt Q9ULX6)
Sequence of UniProt Q9ULX6 (Q9ULX6 whole entry, looked up): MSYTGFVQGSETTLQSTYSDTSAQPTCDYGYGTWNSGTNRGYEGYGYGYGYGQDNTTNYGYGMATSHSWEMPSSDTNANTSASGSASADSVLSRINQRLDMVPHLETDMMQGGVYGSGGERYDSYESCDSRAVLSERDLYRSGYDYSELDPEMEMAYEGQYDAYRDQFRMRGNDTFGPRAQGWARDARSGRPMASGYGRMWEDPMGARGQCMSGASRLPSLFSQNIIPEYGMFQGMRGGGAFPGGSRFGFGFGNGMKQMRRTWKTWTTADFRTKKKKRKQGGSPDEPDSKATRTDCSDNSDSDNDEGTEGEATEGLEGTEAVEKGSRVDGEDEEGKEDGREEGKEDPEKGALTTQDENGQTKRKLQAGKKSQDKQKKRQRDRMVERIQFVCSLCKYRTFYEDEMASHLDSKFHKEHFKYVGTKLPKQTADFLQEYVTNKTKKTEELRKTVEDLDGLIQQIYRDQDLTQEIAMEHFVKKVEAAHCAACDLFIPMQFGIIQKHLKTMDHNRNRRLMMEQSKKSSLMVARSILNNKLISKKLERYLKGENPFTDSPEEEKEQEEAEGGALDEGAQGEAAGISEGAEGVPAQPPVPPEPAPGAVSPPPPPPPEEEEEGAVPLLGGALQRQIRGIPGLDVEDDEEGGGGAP
inactive: [1] -0.003 | [2] -0.183 | [3] 0.008 | [4] 0.003 | [5] -0.109 | [6] 0.059 | [7] -0.032 | [8] 0.043 | [9] 0.011 | [10] 0.009

ALKBH4 (UniProt Q9NXW9)
inactive: [1] 0.029 | [2] -0.093 | [3] -0.003 | [4] 0.166 | [5] 0.026 | [6] 0.053 | [7] -0.02 | [8] 0.019 | [9] -0.03 | [10] 0.044

ASPH (UniProt Q12797)
inactive: [1] -0.012 | [2] 0.018 | [3] -0.01 | [4] 0.023 | [5] -0.006 | [6] 0.018 | [7] -0.047 | [8] 0.042 | [9] -0.025 | [10] -0.041

ALDH2 (UniProt P05091)
inactive: [1] 0.059 | [2] -0.006 | [4] -0.03 | [5] -0.051 | [6] 0.006 | [7] -0.03 | [8] 0.037 | [9] -0.016 | [10] 0.014
active: [3] 0.437

ACTBL2 (UniProt Q562R1)
Sequence of UniProt Q562R1 (Q562R1 whole entry, looked up): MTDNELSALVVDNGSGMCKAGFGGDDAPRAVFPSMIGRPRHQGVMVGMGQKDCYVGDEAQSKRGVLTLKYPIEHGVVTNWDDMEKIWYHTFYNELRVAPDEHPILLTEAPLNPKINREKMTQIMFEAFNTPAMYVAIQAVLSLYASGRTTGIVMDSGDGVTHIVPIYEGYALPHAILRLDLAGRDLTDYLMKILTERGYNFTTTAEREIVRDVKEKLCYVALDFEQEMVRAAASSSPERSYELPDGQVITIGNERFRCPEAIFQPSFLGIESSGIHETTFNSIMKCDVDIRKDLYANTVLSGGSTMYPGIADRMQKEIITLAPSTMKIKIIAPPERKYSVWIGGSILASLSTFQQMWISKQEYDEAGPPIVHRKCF
inactive: [1] -0.083 | [2] -0.111 | [3] -0.01 | [4] 0.093 | [5] -0.008 | [6] -0.226 | [7] 0.005 | [8] -0.273 | [9] 0.009 | [10] -0.223

ALDH1B1 (UniProt P30837)
Sequence of UniProt P30837 (P30837 whole entry, looked up): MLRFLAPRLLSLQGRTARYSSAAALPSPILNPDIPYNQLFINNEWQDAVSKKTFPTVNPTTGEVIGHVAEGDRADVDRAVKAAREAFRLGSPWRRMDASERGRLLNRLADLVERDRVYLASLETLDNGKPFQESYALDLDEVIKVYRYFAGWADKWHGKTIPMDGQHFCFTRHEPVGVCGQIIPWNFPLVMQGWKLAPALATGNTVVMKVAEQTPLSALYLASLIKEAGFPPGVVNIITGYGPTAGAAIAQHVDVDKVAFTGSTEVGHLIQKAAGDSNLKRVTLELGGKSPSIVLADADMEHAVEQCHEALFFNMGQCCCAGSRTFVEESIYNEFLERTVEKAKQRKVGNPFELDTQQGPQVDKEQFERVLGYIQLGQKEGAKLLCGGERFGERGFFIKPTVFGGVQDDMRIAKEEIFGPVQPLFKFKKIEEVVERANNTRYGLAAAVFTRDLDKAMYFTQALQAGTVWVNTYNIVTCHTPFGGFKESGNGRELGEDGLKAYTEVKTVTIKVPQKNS
active: [3] 0.233
inactive: [1] 0.168 | [2] 0.01 | [4] -0.029 | [5] 0.007 | [6] -0.008 | [7] 0.127 | [8] -0.002 | [9] 0.006 | [10] -0.026

ARGLU1 (UniProt Q9NWB6)
Sequence of UniProt Q9NWB6 (Q9NWB6 whole entry, looked up): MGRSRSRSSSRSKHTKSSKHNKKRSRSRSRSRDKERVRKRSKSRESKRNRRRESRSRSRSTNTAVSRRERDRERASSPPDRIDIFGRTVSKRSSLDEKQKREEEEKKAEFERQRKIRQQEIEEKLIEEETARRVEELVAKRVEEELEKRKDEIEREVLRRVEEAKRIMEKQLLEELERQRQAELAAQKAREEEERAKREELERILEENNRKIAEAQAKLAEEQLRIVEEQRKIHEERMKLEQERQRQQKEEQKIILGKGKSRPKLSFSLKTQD
inactive: [1] -0.119 | [2] 0.018 | [3] -0.056 | [4] -0.049 | [5] 0.01 | [6] 0.012 | [7] -0.039 | [8] -0.006 | [9] 0.012 | [10] 0.006

ALDH6A1 (UniProt Q02252)
Sequence of UniProt Q02252 (Q02252 whole entry, looked up): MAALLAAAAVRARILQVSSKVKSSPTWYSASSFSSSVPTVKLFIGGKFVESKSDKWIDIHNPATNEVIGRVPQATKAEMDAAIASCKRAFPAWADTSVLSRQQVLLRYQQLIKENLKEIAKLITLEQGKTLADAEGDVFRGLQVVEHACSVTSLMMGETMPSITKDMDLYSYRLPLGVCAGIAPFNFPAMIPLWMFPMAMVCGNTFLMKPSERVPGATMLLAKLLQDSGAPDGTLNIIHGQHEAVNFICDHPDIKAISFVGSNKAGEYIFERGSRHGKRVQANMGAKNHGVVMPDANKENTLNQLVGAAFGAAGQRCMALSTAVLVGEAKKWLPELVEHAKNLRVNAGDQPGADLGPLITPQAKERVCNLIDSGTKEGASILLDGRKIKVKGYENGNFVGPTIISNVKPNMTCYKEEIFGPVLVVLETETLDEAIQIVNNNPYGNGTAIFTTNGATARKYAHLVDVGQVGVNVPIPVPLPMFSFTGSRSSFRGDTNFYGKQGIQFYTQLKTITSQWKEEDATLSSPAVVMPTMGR
inactive: [1] -0.044 | [3] 0.106 | [4] 0.018 | [5] 0.091 | [6] -0.015 | [7] 0.103 | [8] 0.086 | [9] 0.061 | [10] 0.098
active: [2] 0.43

AGPS (UniProt O00116)
inactive: [1] -0.011 | [2] 0.039 | [3] -0.046 | [4] -0.003 | [5] 0.011 | [6] -0.005 | [7] -0.125 | [8] 0.035 | [9] -0.03 | [10] -0.002

ARHGAP21 (UniProt Q5T5U3)
inactive: [1] 0.032 | [2] 0.008 | [3] 0.03 | [4] 0.015 | [5] 0.056 | [6] 0.079 | [7] 0.101 | [8] -0.023 | [9] -0.007 | [10] -0.095

ABHD12 isoform 2 (UniProt Q8N2K0)
inactive: [1] 0.02 | [2] 0.001 | [3] 0.039 | [4] -0.004 | [5] 0.003 | [6] 0.046 | [7] -0.018 | [8] -0.031 | [9] -0.03 | [10] -0.045

ACAA1 (UniProt P09110)
inactive: [1] -0.027 | [2] 0.043 | [3] 0.008 | [4] 0.008 | [5] 0.093 | [6] -0.021 | [7] 0.012 | [8] -0.035 | [9] 0.01 | [10] 0.015

AMMECR1 (UniProt Q9Y4X0)
Sequence of UniProt Q9Y4X0 (Q9Y4X0 whole entry, looked up): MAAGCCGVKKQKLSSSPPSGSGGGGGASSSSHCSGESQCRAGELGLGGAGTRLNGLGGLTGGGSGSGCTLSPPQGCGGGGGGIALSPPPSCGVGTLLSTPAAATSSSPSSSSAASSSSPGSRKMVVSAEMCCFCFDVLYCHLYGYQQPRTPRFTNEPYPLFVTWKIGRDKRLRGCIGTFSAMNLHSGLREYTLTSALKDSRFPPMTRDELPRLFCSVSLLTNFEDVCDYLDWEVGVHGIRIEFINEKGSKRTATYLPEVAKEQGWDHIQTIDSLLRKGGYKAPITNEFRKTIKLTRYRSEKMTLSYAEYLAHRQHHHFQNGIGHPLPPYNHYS
inactive: [1] -0.014 | [2] 0.022 | [3] 0.02 | [4] 0.02 | [5] 0.003 | [6] 0.02 | [7] -0.01 | [8] -0.031 | [9] 0.011 | [10] -0.019

ACYP1 (UniProt P07311)
Sequence of UniProt P07311 (P07311 whole entry, looked up): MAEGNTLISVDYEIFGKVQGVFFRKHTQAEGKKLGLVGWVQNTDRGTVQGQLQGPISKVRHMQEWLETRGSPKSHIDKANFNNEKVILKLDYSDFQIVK
inactive: [1] 0.084 | [2] 0.008 | [3] -0.002 | [4] 0.014 | [5] -0.018 | [6] -0.018 | [7] -0.016 | [8] 0.012 | [9] -0.008 | [10] 0.026

ANKRD54 (UniProt Q6NXT1)
inactive: [1] -0.019 | [2] -0.095 | [3] 0.121 | [4] 0.022 | [5] 0.042 | [6] 0.082 | [7] -0.147 | [8] 0.006 | [9] -0.011 | [10] 0.002

ACBD6 (UniProt Q9BR61)
inactive: [1] -0.009 | [2] -0.15 | [3] 0.056 | [4] -0.005 | [5] 0.016 | [6] -0.003 | [7] 0.051 | [8] -0.006 | [9] 0.016 | [10] -0.022

APEX1 (UniProt P27695)
Sequence of UniProt P27695 (P27695 whole entry, looked up): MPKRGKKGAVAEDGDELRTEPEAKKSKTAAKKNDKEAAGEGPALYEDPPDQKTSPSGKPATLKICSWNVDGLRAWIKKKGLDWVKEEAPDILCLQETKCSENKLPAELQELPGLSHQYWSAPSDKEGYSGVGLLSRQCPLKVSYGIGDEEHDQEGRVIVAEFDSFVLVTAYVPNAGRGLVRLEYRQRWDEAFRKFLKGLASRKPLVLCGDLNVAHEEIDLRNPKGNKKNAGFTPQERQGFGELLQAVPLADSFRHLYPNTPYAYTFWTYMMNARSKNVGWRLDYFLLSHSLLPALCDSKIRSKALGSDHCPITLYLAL
inactive: [1] 0.13 | [2] -0.07 | [3] 0.006 | [4] 0.023 | [5] 0.038 | [6] -0.024 | [7] 0.076 | [8] 0 | [9] -0.019 | [10] -0.064

ALDH1A1 (UniProt P00352)
Sequence of UniProt P00352 (P00352 whole entry, looked up): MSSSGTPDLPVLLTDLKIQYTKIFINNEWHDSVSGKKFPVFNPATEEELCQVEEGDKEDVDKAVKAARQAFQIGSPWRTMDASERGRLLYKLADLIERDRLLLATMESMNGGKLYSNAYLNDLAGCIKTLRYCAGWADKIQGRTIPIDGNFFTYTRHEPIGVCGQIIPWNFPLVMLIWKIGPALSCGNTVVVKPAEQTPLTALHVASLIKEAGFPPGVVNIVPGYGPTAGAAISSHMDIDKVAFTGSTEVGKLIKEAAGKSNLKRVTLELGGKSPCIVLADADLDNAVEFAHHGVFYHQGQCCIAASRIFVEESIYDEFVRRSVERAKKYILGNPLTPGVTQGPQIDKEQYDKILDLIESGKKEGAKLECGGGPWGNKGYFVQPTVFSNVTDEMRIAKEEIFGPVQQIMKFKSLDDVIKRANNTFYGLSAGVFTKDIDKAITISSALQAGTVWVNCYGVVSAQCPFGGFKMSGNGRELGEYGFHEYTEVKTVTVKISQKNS
inactive: [1] 0.06 | [2] -0.004 | [3] 0.004 | [4] -0.007 | [5] -0.037 | [6] -0.009 | [7] -0.043 | [8] 0.01 | [9] -0.001 | [10] -0.017

AP4B1 (UniProt Q9Y6B7)
Sequence of UniProt Q9Y6B7 (Q9Y6B7 whole entry, looked up): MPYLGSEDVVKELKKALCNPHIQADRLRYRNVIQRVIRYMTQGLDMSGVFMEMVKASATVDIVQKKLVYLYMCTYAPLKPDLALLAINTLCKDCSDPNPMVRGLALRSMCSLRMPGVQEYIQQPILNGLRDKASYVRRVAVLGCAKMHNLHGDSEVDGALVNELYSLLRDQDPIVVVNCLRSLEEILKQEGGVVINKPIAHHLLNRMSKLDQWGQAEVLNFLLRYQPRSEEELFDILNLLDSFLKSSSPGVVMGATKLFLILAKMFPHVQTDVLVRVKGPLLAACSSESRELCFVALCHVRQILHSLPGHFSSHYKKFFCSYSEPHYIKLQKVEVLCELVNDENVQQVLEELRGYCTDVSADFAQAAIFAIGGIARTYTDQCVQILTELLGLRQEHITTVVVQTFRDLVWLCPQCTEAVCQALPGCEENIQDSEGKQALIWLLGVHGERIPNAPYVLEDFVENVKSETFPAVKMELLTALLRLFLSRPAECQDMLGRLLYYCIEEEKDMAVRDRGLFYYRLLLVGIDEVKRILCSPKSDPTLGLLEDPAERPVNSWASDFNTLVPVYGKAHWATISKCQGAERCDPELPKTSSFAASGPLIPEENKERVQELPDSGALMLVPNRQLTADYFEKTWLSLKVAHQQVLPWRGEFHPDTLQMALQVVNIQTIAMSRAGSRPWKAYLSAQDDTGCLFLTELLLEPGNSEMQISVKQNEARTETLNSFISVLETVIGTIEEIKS
inactive: [1] -0.053 | [2] -0.021 | [3] -0.051 | [4] -0.001 | [5] 0.041 | [6] 0.057 | [7] -0.01 | [8] -0.014 | [9] -0.121 | [10] 0.031

AIP (UniProt O00170)
inactive: [1] 0.164 | [2] 0.003 | [3] 0.037 | [4] 0.004 | [5] 0.015 | [6] -0.008 | [7] 0.043 | [8] -0.039 | [9] -0.002 | [10] -0.032

ARL15 (UniProt Q9NXU5)
inactive: [1] 0.177 | [2] -0.002 | [3] -0.013 | [4] -0.013 | [5] -0.021 | [6] 0.037 | [7] -0.211 | [8] 0.005 | [9] 0 | [10] -0.057

ALDH18A1 (UniProt P54886)
inactive: [1] -0.005 | [2] -0.049 | [3] 0.005 | [4] 0.006 | [5] -0.01 | [6] -0.009 | [7] 0.062 | [8] 0.01 | [9] 0.017 | [10] 0.001

ANXA11 (UniProt P50995)
Sequence of UniProt P50995 (P50995 whole entry, looked up): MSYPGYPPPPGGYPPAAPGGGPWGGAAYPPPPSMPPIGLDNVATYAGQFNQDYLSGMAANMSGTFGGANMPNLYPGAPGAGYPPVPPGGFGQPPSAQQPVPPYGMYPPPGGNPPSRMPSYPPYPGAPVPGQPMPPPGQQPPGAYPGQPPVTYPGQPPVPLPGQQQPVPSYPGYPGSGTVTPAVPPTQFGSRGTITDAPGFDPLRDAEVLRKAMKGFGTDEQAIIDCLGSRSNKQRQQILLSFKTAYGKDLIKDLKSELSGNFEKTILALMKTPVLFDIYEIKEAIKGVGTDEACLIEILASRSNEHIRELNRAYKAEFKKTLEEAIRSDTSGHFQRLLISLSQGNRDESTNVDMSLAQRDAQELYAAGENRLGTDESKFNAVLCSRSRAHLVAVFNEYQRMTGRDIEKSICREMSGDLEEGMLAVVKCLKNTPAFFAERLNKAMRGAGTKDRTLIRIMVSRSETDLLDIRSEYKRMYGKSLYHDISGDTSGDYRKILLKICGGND
inactive: [1] -0.025 | [2] 0.017 | [3] 0.009 | [4] -0.012 | [5] -0.019 | [6] -0.004 | [7] 0.027 | [8] 0.015 | [9] -0.015 | [10] -0.014

ARHGEF2 (UniProt Q92974)
inactive: [1] -0.009 | [2] -0.081 | [3] 0.047 | [4] -0.004 | [5] 0.058 | [6] 0.07 | [7] 0.071 | [8] 0.018 | [9] -0.005 | [10] 0.007

AP3D1 isoform 5 (UniProt O14617)
inactive: [1] -0.02 | [2] -0.048 | [3] 0.018 | [4] 0.033 | [5] 0.03 | [6] 0.026 | [7] -0.028 | [8] -0.009 | [9] 0.004 | [10] -0.014

ACADM isoform 2 (UniProt P11310)
inactive: [1] -0.022 | [2] -0.012 | [3] 0.046 | [4] -0.01 | [6] -0.032 | [7] 0.13 | [8] 0.062 | [9] 0.09 | [10] -0.024
active: [5] 0.386

ARMCX3 (UniProt Q9UH62)
inactive: [1] 0.022 | [2] -0.061 | [3] -0.018 | [4] 0.017 | [5] 0.026 | [6] -0.006 | [7] 0.015 | [8] 0.055 | [9] 0.042 | [10] -0.053
